S1P3 antag – S1P3 (human) receptor antagonism; inhibition, % at 4.98 µM; actives 0.27% (n = 170,000); Q99500; CHO S1P3 NFAT-BLA reporter, FRET fluorescence, antagonist mode;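 active means inhibition above the plate cutoff, the mean inhibition of test wells on that plate plus 3 SD, cut at about 28% in these data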;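 further: cells challenged with S1P at its EC80 of 0.8 µM; blue over green emission ratio from cleaved BLA substrate after 4 h stimulation; 0% = S1P-stimulated wells and 100% = unstimulated DMSO-only wells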
S1P4 agonist – agonists of human S1P4 receptor. O95977. activation, % at 4.98 µM. S1P4-expressing cell line, agonist reporter assay. actives 0.35% (n = 220,000); in the data active means activation above about 11%;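 further: 0% = DMSO vehicle and 100% = reference agonist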
Target sequence (O95977 whole entry, looked up): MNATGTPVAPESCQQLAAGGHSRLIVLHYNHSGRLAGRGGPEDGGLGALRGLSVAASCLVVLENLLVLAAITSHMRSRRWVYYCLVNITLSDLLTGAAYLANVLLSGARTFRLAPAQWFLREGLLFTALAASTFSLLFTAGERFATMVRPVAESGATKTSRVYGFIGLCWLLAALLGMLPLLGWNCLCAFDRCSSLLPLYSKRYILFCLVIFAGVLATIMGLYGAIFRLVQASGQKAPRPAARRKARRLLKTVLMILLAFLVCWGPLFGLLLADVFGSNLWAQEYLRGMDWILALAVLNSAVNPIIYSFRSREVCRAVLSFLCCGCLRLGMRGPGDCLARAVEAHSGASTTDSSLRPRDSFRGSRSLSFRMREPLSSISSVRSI
S1P4 antagonist – blocks the human S1P4 receptor; S1P4-expressing cells, antagonist mode, reporter read-out; inhibition, % at 4.98 µM; actives 0.26% (n = 220,000); AID 1510; in the data active means inhibition above about 29%;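 further: 0% = wells stimulated with agonist and 100% = vehicle wells without agonist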
Hsp70 activator – Hsp70 transcriptional activation, primary screen; activation, % at 10 µM; HeLa Hsp70 promoter luciferase reporter, luminescence; scaled: vehicle 0, proteasome-inhibitor control 100%; AID 1203; actives 0.04% (n = 200,000);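 active means activation above the mean across all tested compounds plus 3 SD, cutoff set per campaign, cut at about 5.5% in these data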;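 further: 100% = MG132 at 30 µM as the positive control and 0% = DMSO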
HSF1 inhib – HSF1 inhibition | NIH3T3-HGL HSE-luciferase, MG132-induced, luminescence 8 h; stronger effect = lower value | activity change, negative = inhibition, % at 7.5 µM (by protocol) | actives 0.77% (n = 300,000);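 active means more than half of replicate wells show activity change below -50%, luminescence cut by over half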;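 further: luciferase reports HSF-1 transcriptional activity via heat shock element; 0% = median of DMSO wells and -100% = zero luminescence signal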
HSF-1 act – increases HSF-1 driven luciferase reporter signal. NIH3T3-HGL HSF-1 luciferase reporter, MG132, 8 h; 100% = twice DMSO control signal. actives 1.7% (n = 300,000). activation, % at 9 µM;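 active means mean replicate activation of at least 50% with a set share of replicates each reaching 50%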;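 further: 0% = median of the neutral control wells and 100% = twice that signal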
* hit, by the source's call. Only some compounds are listed: those with a hit (about 2.9% of all), similar ones and a draw of the others.

What do the screens show for `O=C(O)c1cc(Cl)c2ccccc2c1O`?
S1P3 antag: 17.0; S1P4 agonist: -0.6; S1P4 antagonist: 3.9; Hsp70 activator: 0.6; HSF1 inhib: 4.8; HSF-1 act: 31.6

What do the screens show for `Cc1onc(-c2ccccc2)c1C(=O)Nc1sc2c(c1C(N)=O)CCC2`?
S1P4 agonist: 1.1; S1P4 antagonist: 7.2; Hsp70 activator: -0.4; HSF1 inhib: -59.3*; HSF-1 act: -66.0

How did Cc1ccc(NC(=O)/C=C/c2cccs2)c([N+](=O)[O-])c1 do in these assays?
S1P4 agonist: -0.9; S1P4 antagonist: -14.9; Hsp70 activator: 0.5; HSF1 inhib: 35.6; HSF-1 act: 62.7*

How did CCN(CC(=O)Nc1c(F)cccc1F)C(=O)c1cc(-c2cccs2)nn1-c1ccccc1 do in these assays?
HSF1 inhib: -11.6; HSF-1 act: -11.1

Results for O=C(NCCN1CCOCC1)C1(C(F)(F)F)C/C(=C\Cc2ccccc2)CCCO1 (stereo unspecified) ?
HSF1 inhib: -2.0; HSF-1 act: -4.0

How did O=C(c1ccc2c(=O)n(Cc3ccccc3)c(=S)[nH]c2c1)N1CCOCC1 do in these assays?
HSF1 inhib: -86.8*; HSF-1 act: -89.7

What do the screens show for `Cc1ccc(Cn2ncc3c(N4CCN(c5ccc(C)cc5)CC4)ncnc32)cc1`?
S1P4 agonist: 1.4; S1P4 antagonist: -21.1; Hsp70 activator: 0.1; HSF1 inhib: 28.4; HSF-1 act: 38.0

Results for O=c1oc2c3c4c(cc2cc1-c1nc2ccccc2[nH]1)CCCN4CCC3 ?
S1P3 antag: 37.6

Results for N#Cc1cc2c(nc1SCC(=O)N1CCOCC1)CCCCC2 ?
S1P4 agonist: -5.5; S1P4 antagonist: 0.5; Hsp70 activator: -0.4; HSF1 inhib: -67.2*; HSF-1 act: -75.2

What do the screens show for `O=c1[nH]c(CSc2ncn[nH]2)nc2ccccc12`?
S1P3 antag: -3.0; S1P4 agonist: 2.2; S1P4 antagonist: -0.9; HSF1 inhib: -6.0; HSF-1 act: 3.8

What do the screens show for `S=C(c1cn(Cc2ccc(Br)cc2)c2ccccc12)N1CCOCC1`?
S1P3 antag: -1.0; S1P4 agonist: 0.2; S1P4 antagonist: -11.7; Hsp70 activator: -0.1; HSF1 inhib: 12.9; HSF-1 act: 53.7*

Results for COCCCNC(=O)c1ccc2c3c(onc13)-c1ccccc1C2=O ?
S1P3 antag: 17.3; S1P4 agonist: 0.8; S1P4 antagonist: 0.2; HSF1 inhib: 100.5; HSF-1 act: 139.4*

How did Cc1c(Cc2ccccc2)sc(/N=C/c2ccc3ccccc3c2)c1C(N)=O do in these assays?
S1P3 antag: -5.0; S1P4 agonist: 2.1; S1P4 antagonist: -12.3; Hsp70 activator: 0.1

What do the screens show for `CCCc1cc(=O)oc2cc(C)c(CN3CCCC3)c(O)c12`?
S1P3 antag: 2.4; S1P4 agonist: -1.0; S1P4 antagonist: -27.3; Hsp70 activator: -0.2; HSF1 inhib: 37.4; HSF-1 act: 63.5*

What do the screens show for `CC(c1ccccc1)N1CCN(C(=O)CCl)CC1` (stereo unspecified)?
S1P3 antag: -2.4; S1P4 agonist: -0.1; S1P4 antagonist: 6.8; Hsp70 activator: 0.1; HSF1 inhib: -94.0*; HSF-1 act: -93.8

Results for Cc1ccccc1NC1=CC(=O)CC(C)(C)C1 ?
S1P4 agonist: -0.5; S1P4 antagonist: 2.2; Hsp70 activator: -0.1; HSF1 inhib: 2.5; HSF-1 act: 14.0

How did COc1ccc(C(=O)Oc2ccc(C(C)=O)cc2)c(OC)c1 do in these assays?
S1P3 antag: 8.8; S1P4 agonist: 0.3; S1P4 antagonist: 11.5; Hsp70 activator: -0.2; HSF1 inhib: 24.5; HSF-1 act: 59.7*

What do the screens show for `Clc1cccc2sc(-c3nnc(-c4ccccc4)o3)c(Cl)c12`?
S1P4 agonist: 5.9; S1P4 antagonist: -6.0; Hsp70 activator: -0.4; HSF1 inhib: 20.0; HSF-1 act: 27.4

Results for Cc1nn(-c2nc3ccccc3[nH]2)c(=O)c2ccccc12 ?
S1P3 antag: -11.6; S1P4 agonist: 0.3; S1P4 antagonist: 13.3; Hsp70 activator: -0.8; HSF1 inhib: -81.3*; HSF-1 act: -84.6

How did COc1cc(/C=N/N2C(=O)c3ccccc3NC2(C)c2cccc([N+](=O)[O-])c2)cc(Br)c1O (stereo unspecified) do in these assays?
S1P4 agonist: -1.9; S1P4 antagonist: -4.6; Hsp70 activator: -0.1; HSF1 inhib: 44.0; HSF-1 act: 55.6*

Source: PubChem (several laboratories)
